Measurements reported in PubChem BioAssay (NCATS).
Records with an inconclusive call do not appear. Calls of active or inactive are those of the source. Calls follow the shape of the dose curve; as a rule, active = well fitted curve in the direction sought with a large enough effect; inconclusive = small, poorly fitted or top-dose-only effect, or another doubt; inactive = no such curve, though single readings can be large; an effect the other way counts as inactive or inconclusive.

How the values were obtained:
[1] = P-glycoprotein substrates identified in KB-8-5-11 adenocarcinoma cell line, qHTS therapeutic library screen (AID 1346987); also: series mostly up to about 44 µM; nearly all actives have a fitted effect of over 65% in size
Method in brief: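 Steps: plate 500 KB-8-5-11 cells/well in DMEM + 10% FCS (colchicine removed); pin compounds in dose-response; incubate 72 h, 37 degree C, 5% CO2; add CellTiter-Glo, 5 min; read luminescence.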

[2] = Primary qHTS for inhibitors of nuclear receptor binding SET domain protein 2 (NSD2) in an isogenic RCH-ACV NSD2 p.E1099K mutant (9B) (AID 1645876); also: nearly all actives have a fitted effect of over 70% in size
[3] = Primary qHTS for inhibitors of nuclear receptor binding SET domain protein 2 (NSD2) in an RCH-ACV wild type WT cells (2C) (AID 1645877); also: nearly all actives have a fitted effect of over 70% in size
[4] = target: Glutathione peroxidase 1 (Homo sapiens) (UniProt P07203); assay: Primary qHTS Assay for Inhibitors of Recombinant Selenoprotein Glutathione Peroxidase 1 (GPX1) (AID 1845191); also: nearly all actives have a fitted effect of over 65% in size
Sequence of Glutathione peroxidase 1 (Homo sapiens) (P07203 whole entry, looked up): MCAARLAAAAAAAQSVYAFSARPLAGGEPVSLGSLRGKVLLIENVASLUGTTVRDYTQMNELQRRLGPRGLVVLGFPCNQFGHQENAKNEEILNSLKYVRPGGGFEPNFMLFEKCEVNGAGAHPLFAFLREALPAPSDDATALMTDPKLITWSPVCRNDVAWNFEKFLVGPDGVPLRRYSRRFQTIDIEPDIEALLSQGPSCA
Method in brief: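 Recombinant GPX1 (10 nM final) was preincubated with compound for 30 min at room temperature, then reacted with 1 mM GSH, 0.5 mM CHP, 0.5 mM NADPH and 100 nM glutathione reductase; NADPH fluorescence (340/450 nm) was read at 0 and 15 min.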

Measured: Potency

O=c1cc(-c2ccc(O)cc2)oc2cc(OC3OC(CO)C(O)C(O)C3O)c(C3OC(CO)C(O)C(O)C3O)c(O)c12 (centres undefined)
inactive: all assays above
